Here are results for 12 compounds from the supplement of paper PMC10646978.

± gives the standard deviation.

Holding throughout (settings): modulator concentration 10 µM
The subject of assay [1] is RAW-Dual (murine macrophage reporter line). Briefly: NF-kB reporter (SEAP) activity fold change vs agonist alone; higher = enhanced NF-kB activity. The gist of the method: (§1)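 Overnight stimulation with a PRR agonist followed pre-incubation for 1 hour at 37 °C with compound at 10 μM final. This was done in RAW-Dual murine macrophage reporter cells seeded at 50 000 per well in 384-well plates. NF-κB (SEAP, QUANTI-Blue absorbance at 620 nm) and IRF (Lucia luciferase, QUANTI-Luc luminescence) were read from the supernatant. Each reporter's fold change relative to the mean agonist-only control on the same plate was averaged over replicate plates.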

The test system is the same in assay [2]. In words: IRF reporter (Lucia luciferase) activity fold change vs agonist alone; higher = enhanced IRF activity. The gist of the method:
as §1

The test system is the same in assay [3]. Briefly: viability score (confluency relative to resting cells, overnight) (fraction); higher = more viable, active = viable (0.7 or more). The gist of the method: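 A compound met the cutoff when both of two confluency masks exceeded 70% of resting cells. Those masks were made with IncuCyte software from IncuCyte images of RAW-Dual macrophages treated overnight at 10 μM final. This is the basis of the viability score, which is confluency relative to resting cells.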

Setting [4] is: agonist: CpG ODN 1826 0.5 ug/mL.

Take `COc1ccccc1C=C(C#N)c1nc(-c2cc3cc(Br)ccc3oc2=O)cs1`: the NF-kB reporter in assay [1] (setting [4]) was found to be 0.951 ± 0.08; in assay [1] (agonist: LPS 0.1 ug/mL), 0.962 ± 0.075; in assay [1] (agonist: MPLA […]) it was 0.943 ± 0.089. The IRF reporter amounted to 0.972 ± 0.069 in assay [2] (agonist: 3'3'-cGAMP 10 ug/mL), 1.31 ± 0.18 in assay [2] (agonist: LPS 0.1 ug/mL) and 1.58 ± 0.27 in assay [2] (agonist: MPLA […]). Besides, in assay [3], the viability score is 1.02 (active).
`CC(C)CC(C(=O)Nc1ccc(Cl)cc1)N1C(=O)c2ccccc2C1=O` (centres undefined): the results for the NF-kB reporter in assay [1] (setting [4]), in assay [1] (agonist: LPS 0.1 ug/mL) and in assay [1] (agonist: MPLA […]) were 1.01 ± 0.17, 0.982 ± 0.085 and 0.938 ± 0.089, respectively. Also, the results for the IRF reporter in assay [2] (agonist: 3'3'-cGAMP 10 ug/mL), in assay [2] (agonist: LPS 0.1 ug/mL) and in assay [2] (agonist: MPLA […]) were 0.988 ± 0.053, 1.15 ± 0.21 and 1.21 ± 0.2, respectively. For the same compound, the viability score in assay [3] is 0.6 (inactive).
For the compound `Cc1cc(OC2CN(C(=O)Cc3c[nH]c4ccccc34)C2)cc(=O)n1C1CC1`, the NF-kB reporter in assay [1] (setting [4]) was determined as 1.1 ± 0.055; in assay [1] (agonist: LPS 0.1 ug/mL) it was 1.1 ± 0.091; in assay [1] (agonist: MPLA […]), 0.997 ± 0.11. The IRF reporter worked out at 1 ± 0.05 in assay [2] (agonist: 3'3'-cGAMP 10 ug/mL), 1.2 ± 0.076 in assay [2] (agonist: LPS 0.1 ug/mL) and 1.23 ± 0.12 in assay [2] (agonist: MPLA […]). Also, the viability score in assay [3] is 0.983 (active).
As for `NC1CONC1=O` (centres undefined), the NF-kB reporter in assay [1] (setting [4]) was determined as 1.25 ± 0.3; in assay [1] (agonist: LPS 0.1 ug/mL) it was 1.09 ± 0.11; in assay [1] (agonist: MPLA […]) it was 1 ± 0.082. Further, the results for the IRF reporter in assay [2] (agonist: 3'3'-cGAMP 10 ug/mL), in assay [2] (agonist: LPS 0.1 ug/mL) and in assay [2] (agonist: MPLA […]) were 0.937 ± 0.033, 1.2 ± 0.17 and 1.11 ± 0.12, respectively. Further, in assay [3], the viability score is 0.991 (active).
Consider `Cc1cc(C)nc(NS(=O)(=O)c2ccc(NC(=O)C=Cc3cccc4ccccc34)cc2)n1`, for which the figures for the NF-kB reporter in assay [1] (setting [4]), in assay [1] (agonist: LPS 0.1 ug/mL) and in assay [1] (agonist: MPLA […]) were 1.14 ± 0.091, 1.14 ± 0.083 and 1.17 ± 0.091, respectively. Also, the IRF reporter in assay [2] (agonist: 3'3'-cGAMP 10 ug/mL) came out at 0.248 ± 0.026; in assay [2] (agonist: LPS 0.1 ug/mL), 1.21 ± 0.12; in assay [2] (agonist: MPLA […]), 1.04 ± 0.17. For the same compound, the viability score in assay [3] is 0.956 (active).
Regarding `CC(=O)OC(OC(C)=O)c1ccc([N+](=O)[O-])cc1`, the NF-kB reporter in assay [1] (setting [4]) was 1.16 ± 0.094; in assay [1] (agonist: LPS 0.1 ug/mL) it was 1.06 ± 0.069; in assay [1] (agonist: MPLA […]), 1 ± 0.035. Further, the IRF reporter in assay [2] (agonist: 3'3'-cGAMP 10 ug/mL) is 1 ± 0.17; in assay [2] (agonist: LPS 0.1 ug/mL) it was 1.09 ± 0.1; in assay [2] (agonist: MPLA […]) it was 1.09 ± 0.17. Besides, in assay [3], the viability score was 1 (active).
Consider `CCCCc1oc2ccc(NS(C)(=O)=O)cc2c1C(=O)c1ccc(OCCCN(CCCC)CCCC)cc1.Cl`, for which the NF-kB reporter is 0.403 ± 0.048 in assay [1] (setting [4]), 0.998 ± 0.099 in assay [1] (agonist: LPS 0.1 ug/mL) and 1.3 ± 0.14 in assay [1] (agonist: MPLA […]). Moreover, the IRF reporter in assay [2] (agonist: 3'3'-cGAMP 10 ug/mL) amounted to 0.945 ± 0.067; in assay [2] (agonist: LPS 0.1 ug/mL), 1.2 ± 0.12; in assay [2] (agonist: MPLA […]), 1.27 ± 0.18. In addition, the viability score in assay [3] was 0.29 (inactive).
Turning to `CNS(=O)(=O)C[C@H]1CC[C@H](N(C)c2ncnc3[nH]ccc23)CC1.O=C(O)/C=C\C(=O)O`, the values for the NF-kB reporter in assay [1] (setting [4]), in assay [1] (agonist: LPS 0.1 ug/mL) and in assay [1] (agonist: MPLA […]) were 0.179 ± 0.044, 0.0999 ± 0.005 and 0.414 ± 0.033, respectively. The IRF reporter in assay [2] (agonist: 3'3'-cGAMP 10 ug/mL) came out at 0.0771 ± 0.0033; in assay [2] (agonist: LPS 0.1 ug/mL) it was 0.269 ± 0.029; in assay [2] (agonist: MPLA […]), 0.376 ± 0.056. In addition, the viability score in assay [3] is 0.997 (active).
Turning to `CC[C@@H]1C(=O)N(C)c2cnc(Nc3ccc(C(=O)N[C@H]4CC[C@H](N5CCN(CC6CC6)CC5)CC4)cc3OC)nc2N1C(C)C`, the NF-kB reporter in assay [1] (setting [4]) stood at 0.553 ± 0.077; in assay [1] (agonist: LPS 0.1 ug/mL), 1.22 ± 0.31; in assay [1] (agonist: MPLA […]), 4.21 ± 0.23. For the same compound, the results for the IRF reporter in assay [2] (agonist: 3'3'-cGAMP 10 ug/mL), in assay [2] (agonist: LPS 0.1 ug/mL) and in assay [2] (agonist: MPLA […]) were 0.0547 ± 0.0068, 0.0624 ± 0.0084 and 0.138 ± 0.012, respectively. Besides, the viability score in assay [3] was 0.018 (inactive).
Regarding `CCN1CCN(CC(O)COc2ccc(C(C)(C)C)cc2C(C)(C)C)CC1.Cl.Cl` (centres undefined), the NF-kB reporter was determined as 0.72 ± 0.12 in assay [1] (setting [4]), 0.999 ± 0.08 in assay [1] (agonist: LPS 0.1 ug/mL) and 2.1 ± 0.29 in assay [1] (agonist: MPLA […]). The results for the IRF reporter in assay [2] (agonist: 3'3'-cGAMP 10 ug/mL), in assay [2] (agonist: LPS 0.1 ug/mL) and in assay [2] (agonist: MPLA […]) were 0.96 ± 0.052, 1.24 ± 0.14 and 2.24 ± 0.24, respectively. For the same compound, in assay [3], the viability score is 0.25 (inactive).
Turning to `CC(=O)Oc1cc(C(F)(F)F)ccc1C(=O)O`, the NF-kB reporter in assay [1] (setting [4]) worked out at 0.977 ± 0.13; in assay [1] (agonist: LPS 0.1 ug/mL) it was 1.05 ± 0.19; in assay [1] (agonist: MPLA […]), 0.91 ± 0.053. Further, the IRF reporter in assay [2] (agonist: 3'3'-cGAMP 10 ug/mL) was 0.976 ± 0.03; in assay [2] (agonist: LPS 0.1 ug/mL) it was 1.32 ± 0.32; in assay [2] (agonist: MPLA […]), 1.21 ± 0.23. In assay [3], the viability score is 1 (active).
In the case of `CC(=O)Nc1ccc(S(=O)(=O)N2CCCc3ccccc32)cc1`, the results for the NF-kB reporter in assay [1] (setting [4]), in assay [1] (agonist: LPS 0.1 ug/mL) and in assay [1] (agonist: MPLA […]) were 1.15 ± 0.092, 0.888 ± 0.081 and 1.09 ± 0.1, respectively. For the same compound, the IRF reporter in assay [2] (agonist: 3'3'-cGAMP 10 ug/mL) was 1.13 ± 0.043; in assay [2] (agonist: LPS 0.1 ug/mL) it was 1.27 ± 0.24; in assay [2] (agonist: MPLA […]) it was 1.54 ± 0.32. Besides, in assay [3], the viability score was 0.984 (active).
